Compounds with a hit are over-represented: about 1.4% of the library has one in this group of screens.
HDAC3 inh – HDAC3 deacetylase inhibitors, primary screen, biochemical, fluorescence, cell-free homogeneous; inhibition, % at 8.3 µM; recombinant HDAC3, fluorogenic peptide/trypsin coupled; AID 2718, 2010; Histone deacetylase 3 (Homo sapiens), O15379; 0.15% of 320,000 active; in the data active = inhibition above about 26%, passing the limit was not always enough; inconclusive = no clear call, values can overlap the other calls
APOBEC3A inh – APOBEC3A ssDNA deaminase inhibitors, primary screen, selectivity assay for APOBEC3G inhibitor project, biochemical, FAM/TAMRA oligo cleavage fluorescence; DNA dC->dU-editing enzyme APOBEC-3A (Homo sapiens), P31941; recombinant A3A, FAM/TAMRA ssDNA deamination fluorescence; inhibition, % at 20 µM; 0.41% of 330,000 active;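 active = at least 40% inhibition at 20 µM here, with at most 30% in a related deaminase screen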;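 note: plate controls were A3A with DMSO for no effect and wells lacking A3A enzyme for full effect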
Target sequence (P31941 whole entry, looked up): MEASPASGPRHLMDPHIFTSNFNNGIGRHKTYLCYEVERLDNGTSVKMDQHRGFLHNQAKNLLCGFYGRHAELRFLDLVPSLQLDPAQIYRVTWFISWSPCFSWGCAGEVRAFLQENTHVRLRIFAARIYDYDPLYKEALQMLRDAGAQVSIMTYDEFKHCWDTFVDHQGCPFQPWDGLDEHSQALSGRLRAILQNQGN
APOBEC3G inh – APOBEC3G DNA deaminase inhibitors, primary screen, biochemical, fluorescence, single-stranded DNA substrate, uHTS. recombinant A3G, ssDNA deamination FAM/TAMRA fluorescence. inhibition, % at 20 µM. 0.28% of 330,000 active. AID 493012, 2011;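 active = inhibition of at least 40% at 20 µM, with no more than 30% in the related APOBEC3A deaminase screen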;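 note: plate controls were DMSO wells with A3G for no effect and wells lacking A3G enzyme for full effect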
Target sequence (Q9HC16 whole entry, looked up): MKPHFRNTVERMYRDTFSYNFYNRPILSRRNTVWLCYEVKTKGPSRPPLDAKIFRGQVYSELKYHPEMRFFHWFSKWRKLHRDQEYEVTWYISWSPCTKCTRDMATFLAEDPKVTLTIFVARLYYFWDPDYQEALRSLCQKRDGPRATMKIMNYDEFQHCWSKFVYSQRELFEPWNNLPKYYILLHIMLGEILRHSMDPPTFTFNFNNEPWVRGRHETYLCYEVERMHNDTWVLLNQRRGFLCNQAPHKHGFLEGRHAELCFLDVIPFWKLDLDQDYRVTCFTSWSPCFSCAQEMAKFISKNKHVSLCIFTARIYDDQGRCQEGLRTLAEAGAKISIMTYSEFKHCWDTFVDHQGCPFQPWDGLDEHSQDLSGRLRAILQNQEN
LANA-H2A inh – blockers of LANA interaction with H2A/H2B – biochemical, FP readout, HTS, primary screen. inhibition, % (no concentration beside the values). AID 2629, 2010. cell-free LANA-H2A/H2B peptide, fluorescence polarization. 0.6% of 320,000 active; in the data active = inhibition mostly above about 10%, no sharp cut-off; inactive = mostly below about 6.7%
APOBEC3A confirm – APOBEC3A deaminase inhibitors, retest, confirmation, selectivity assay for APOBEC3G inhibitor project, biochemical, single concentration, fluorescence readout; shares compounds with APOBEC3A inh; inhibition, % at 20 µM; recombinant A3A, ssDNA deaminase UDG fluorescence assay; 63% of 1,400 active;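 active = inhibition reaching a set limit, 80% of the first screen's cutoff, at 20 µM in any replicate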;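 note: plate controls were DMSO wells with A3A for no effect and wells lacking A3A enzyme for full effect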
UDG ctr A3A – E. coli UDG inhibitors, confirmation, counter-screen for APOBEC3A inhibitor project, biochemical, single concentration, fluorescence, FAM/TAMRA oligo; shares compounds with APOBEC3A inh; UDG counterscreen, FAM/TAMRA uracil oligo fluorescence; inhibition, % at 20 µM; 1,000 tested, under 10 active; call rule not given here
* hit, by the source's call; i = inactive; ? = inconclusive; · = not tested or not shown; ! = a repeat was not active.

SMILES	HDAC3 inh	APOBEC3A inh	APOBEC3G inh	LANA-H2A inh	APOBEC3A confirm	UDG ctr A3A
COc1ccc(N(CC(=O)NCCSc2ccc(C)cc2)S(=O)(=O)c2ccccc2)c(OC)c1	7	54*	12	-1	40*	-1
COc1ccc2c(CC(=O)O)cc(=O)oc2c1	-19	-1	-5	0	·	·
Cc1cccc(NC(=O)CSCC(=O)Nc2cc(S(=O)(=O)N3CCOCC3)ccc2N2CCCC2)c1	9	96*	-8	-8	3	-3
CCOc1ccc(S(=O)(=O)N(CC(=O)N/N=C/c2ccc(-c3ccc([N+](=O)[O-])cc3)o2)c2ccccc2)cc1	-2	66*	23	-4	37*	5
CCN1CCN(C(=O)c2cc3cc([N+](=O)[O-])ccc3oc2=O)CC1	3	-2	-7	-3	·	·
O=C(OCc1cc(=O)n2c(n1)sc1ccccc12)c1ccc2c(=O)n3c(nc2c1)CCC3	11	22	12	1	·	·
COc1ccc(N2CC(C(=O)NCc3ccco3)CC2=O)cc1 (stereo not given)	-1	41*	-1	-7	46*	4
COCCN(C(=O)CSc1nnc(-c2ccccc2F)n1C)c1c(N)n(Cc2ccccc2)c(=O)[nH]c1=O	-3	-3	-4	0	·	·
CCN(CC)c1ccc2nc3c4ccccc4c(=O)cc-3oc2c1	-1	-3	-5	5	·	·
C[N+]1(CCC(=O)c2ccccc2)CCCCC1	?	65	34	1	·	·
CC[n+]1cc(-c2ccccc2)nc(N2CCOCC2)n1	3	51*	19	1	67*	·
CCOC(=O)c1sc(N=NC2=C(O)CCCC2=O)c(C(=O)OCC)c1C	3	40*	19	-2	18*	0
Nc1ncnc2c1ncn2[C@@H]1O[C@H](CNC(=O)[C@@H]2CCCN2S(=O)(=O)c2ccc(F)cc2)[C@@H](O)[C@H]1O	·	4	6	·	·	·
CCOC(=O)C1CCN(Cc2cc(Cl)c3ccccc3c2O)CC1	-11	-3	-6	2	·	·
NS(=O)(=O)c1cc(C(=O)OCC(=O)Nc2ccc3[nH]c(=O)[nH]c3c2)ccc1Cl	1	50*	2	2	44*	-3
CCN1C(=NCc2ccc(OC)cc2)N[C@@H](c2ccccc2)[C@H](C(=O)OC)[C@H]1C	-1	41*	8	10	56*	-2
COCCn1c(N)c(N(Cc2ccccc2)C(=O)C2=COCCO2)c(=O)[nH]c1=O	9	49*	18	1	21	·
c1ccc2[nH]c(-c3ccnc4ccccc34)nc2c1	-6	98*!	-1	-5	10	·
Cc1ccc(SC(C)C(=O)NCc2ccncc2)cc1 (stereo not given)	1	50*	7	3	18	·
CCN(Cc1ccc(C#CCCO)cc1)CC1CCCN(CCc2cccc(F)c2)C1 (stereo not given)	2	-4	-5	2	·	·
Cc1ccc(OCC(=O)NCCNC(=O)c2ccncc2)cc1	0	-4	-11	-7	·	·
O=C(N/N=C/c1cccc([N+](=O)[O-])c1)c1ccccc1-n1cccc1	7	0	-4	-4	·	·
COc1cc2[nH]c(=O)n(C3CCCCC3)c(=O)c2cc1OC	6	-3	-5	5	·	·
CC(C)(C)NC(=O)CSc1nc2ccc(NC(=O)CSc3nnc(N)s3)cc2s1	5	48*	-3	1	69*	4
Cc1cc(C)nc(SCc2nnc(SCC(=O)Nc3ccc(Cl)c(C(F)(F)F)c3)o2)n1	2	70*	-2	2	-3	19
SMILES	HDAC3 inh	APOBEC3A inh	APOBEC3G inh	LANA-H2A inh	APOBEC3A confirm	UDG ctr A3A
Cc1cc(C)c(S(=O)(=O)N2CCCC(C(=O)NCc3ccccn3)C2)c(C)c1 (stereo not given)	-1	0	-4	1	·	·
CN(CC(=O)N1CCN(Cc2ccccc2)CC1)C(=O)Cc1ccc(Cl)c(Cl)c1	5	50*	1	2	34*	-3
COc1ccc(NC(=O)Nc2ccc3c(c2)C(=O)N([C@@H](C)CO)C[C@@H](C)[C@@H](CN(C)S(=O)(=O)c2cn(C)cn2)O3)cc1	·	-3	-7	·	·	·
O=C(c1cc2cc([N+](=O)[O-])ccc2oc1=O)n1cccn1	3	59*	21	-4	39*	·
CC(=O)c1c(C)n(-c2ccccc2)c2ccc(OCC(N)=O)cc12	2	-6	-7	3	·	·
O=C(Nc1ccc(Br)cn1)c1coc(=O)c(Br)c1	-19	62*	24	2	21*	-5
CCOc1ccc(NC(=O)c2cc(C3CC3)nc3c2cnn3C(C)C)cc1OC	2	51*	10	-3	28	·
O=C(CN1C(=O)c2ccccc2S1(=O)=O)NCc1ccccc1	0	-2	-9	-1	·	·
COc1cc(C(CC(=O)N2CCCC2)c2c(OC)cc(OC)c3c(-c4ccccc4)cc(=O)oc23)cc(OC)c1OC (stereo not given)	8	43*	7	2	30	·
COCCN1C(=NCCCOC(C)C)N[C@@H](c2ccccc2)C(C(=O)OC)=C1C	1	62*	29	1	67*	3
COc1ccc(CCCc2nnc(SCC(=O)Nc3ccc(OC)cc3)o2)cc1	2	45*	16	1	71*	6
Cc1nnc(NC(=O)C(C)Sc2nncn2C)s1 (stereo not given)	·	69*	-3	-1	-8	-3
CCN1CCN(c2ccc(NC(=O)c3cc4ccccc4cc3OC)cc2C)CC1	0	41*	7	2	73*	-4
CC(C)N(Cc1ccccc1)C(=O)COC(=O)c1c(F)cccc1F	1	-6	-6	-1	·	·
O=C(Nc1nccs1)C1CC=CCC1C(=O)OCC(F)(F)C(F)F (stereo not given)	-2	-3	-2	·	·	·
Nn1c(SCC(=O)Nc2ccc3c(c2)OCCO3)nnc(CCC(=O)O)c1=O	3	74*	16	-2	60*	2
COc1ccc(NC(=O)/C(C#N)=C/c2ccc(Br)o2)cc1	6	67*	27	-2	58*	·
O=C(C1=C(O)C(=O)N(CCN2CCOCC2)C1c1ccc(F)cc1)c1cc2ccccc2o1 (stereo not given)	-2	-6	-6	-7	·	·
CCOc1ccc(/C=c2\sc3nc(-c4ccco4)nn3c2=O)cc1OCC	-4	74*	19	3	31*	-4

Screening data (PubChem)
